Compound activity (PubChem BioAssay)
TEAD-YAP block: TEAD-YAP interaction inhibition. inhibition, % at 9.12 µM. HEK-TIYL cells, TEAD-Gal4/YAP UAS-luciferase luminescence. AID 1259422. 640,000 tested, 1.4% active; in the data active = inhibition above about 32%;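 also: 0% = median of test compound wells and 100% = reference inhibitor wells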
GPR151 ag: activators of human GPR151 | PathHunter beta-arrestin GPR151 cells, luminescence | activation, % at 11.2 µM | 650,000 tested, 1% active; in the data active = activation above about 4.9%;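 also: 0% = median of compound wells and 100% = cells with positive control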
FBW7 act: activators of human E3 ligase FBW7; AID 1259310; normalized activity (activation), % at 26.1 µM; 650,000 tested, 0.13% active; Q969H0; AlphaScreen FBW7–phospho-cyclin E peptide binding, activator screen; in the data active = normalized activity above about 1.9%;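 also: purified mutant Fbw7 with reduced substrate affinity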
MITF inh: human MITF inhibition, primary screen. O75030. AlphaScreen MITF homodimerization, bead proximity signal. inhibition, % at 2.6 µM. 650,000 tested, 0.91% active; in the data active = inhibition above about 50%;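 also: 0% = vehicle wells with protein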
Target sequence (O75030 whole entry, looked up): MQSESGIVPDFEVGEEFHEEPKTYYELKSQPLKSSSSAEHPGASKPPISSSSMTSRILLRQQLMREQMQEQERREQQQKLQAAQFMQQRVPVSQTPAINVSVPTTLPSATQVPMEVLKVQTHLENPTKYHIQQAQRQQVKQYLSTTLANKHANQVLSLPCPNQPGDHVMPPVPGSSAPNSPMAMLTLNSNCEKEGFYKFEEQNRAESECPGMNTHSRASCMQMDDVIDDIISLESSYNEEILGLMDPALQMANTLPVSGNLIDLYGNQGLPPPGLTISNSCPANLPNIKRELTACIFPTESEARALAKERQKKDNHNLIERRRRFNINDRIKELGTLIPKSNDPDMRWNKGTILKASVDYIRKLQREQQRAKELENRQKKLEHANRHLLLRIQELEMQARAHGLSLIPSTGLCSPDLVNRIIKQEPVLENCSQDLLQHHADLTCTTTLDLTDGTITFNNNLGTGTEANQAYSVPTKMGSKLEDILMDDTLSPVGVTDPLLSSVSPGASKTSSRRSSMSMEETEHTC
* hit, by the source's call. Shown are actives, neighbours in structure and some others; about 3.5% of the full set was active somewhere.

SMILES	TEAD-YAP block	GPR151 ag	FBW7 act	MITF inh
O=C(O)CNC(=O)CNS(=O)(=O)c1ccc(Br)cc1	-1.7	1.5	0.5	5.3
Nc1nonc1C(=O)NCCNCc1ccccc1Cl	-7.4	-0.6	0.1	6.1
CN1C(=O)/C(=C\C=C\c2ccco2)SC1=S	-1.3	1.4	-0.8	82.1*
Nc1ncnc(N2CCCCC2)c1[N+](=O)[O-]	37.5*	-0.7	0.0	-1.1
Cc1ccc(-c2cc(C(=O)N/N=C/c3cc(Br)ccc3O)n[nH]2)o1	44.6*	2.4	-0.2	27.0
O=c1oc2cc(O)ccc2cc1-c1nc(-c2ccccc2)cs1	-1.2	-1.0	0.4	4.5
Cc1ccc(/C=C/c2cc(=O)n3ccsc3n2)cc1	48.6*	-1.8	0.0	-8.0
O=C(COc1ccc(S(=O)(=O)NC2CCCCC2)cc1)NC1CCCCCC1	34.5*	1.4	0.8	4.4
COc1ccccc1/C=C/CN1CCNC(=O)C1CC(=O)NC1CCC1 (stereo unspecified)	7.4	0.1	-0.1	-5.6
CS(=O)(=O)c1ccc(CC(=O)N(C2CC2)C2CCN(Cc3ccccc3)CC2)cc1	9.5	-0.2	-0.2	-1.4
CC(=O)N1CCC(N(C(=O)CSCCNC(=O)c2ccccc2)C2CC2)CC1	2.0	-1.0	0.0	13.1
C=CCN1C(=O)/C(=C\c2cccc(OC)c2OC)SC1=S	-14.0	-0.3	0.0	19.9
Cc1cc(S(=O)(=O)O)ccc1N1N=C(C(=O)O)CC1=O	2.0	-0.1	-2.4	71.4*
Cc1ccccc1CN1C(=O)CSc2ccc(C(=O)N3CCN(c4ccccn4)CC3)cc21	44.9*	3.2	-0.1	4.0
COc1ccc(-c2c(C)nn3c(NCc4ccncc4)cc(C)nc23)cc1	-7.4	0.1	4.0*	21.1
Cc1ccc(NC(=O)C2CCC(N3C(=O)C4C5CCC(C5)C4C3=O)CC2)c(C)c1 (stereo unspecified)	11.9	-0.1	0.6	7.6
Nc1ncnc(N/N=C/c2ccccc2)c1[N+](=O)[O-]	5.8	1.1	0.2	8.6
COC(=O)c1ccccc1NC(=O)CSc1nnc(NC2CCCCC2)s1	39.7*	0.5	0.1	9.9
NC(=O)c1cnn(-c2ccnc(NC(=O)Cc3ccc4c(c3)OCO4)c2)c1	45.3*	-1.6	-0.2	17.1
Cc1ccc(C(=O)Nc2ccc(-c3nc4ccc(NC(=O)c5ccc(C)cc5)cc4[nH]3)cc2)cc1	-46.8	0.7	0.0	12.8
CN1CCN(CCCOc2cccc(C(C)(C)C)c2)CC1	-6.8	-1.6	0.0	10.2
O=C(NCC1Cc2c(F)ccc(-c3ccncc3)c2O1)c1ccc(N2CCCC2)cc1 (stereo unspecified)	1.2	0.4	0.0	7.1
CCOc1ccc(-c2nc[nH]c2[N+](=O)[O-])cc1[N+](=O)[O-]	-5.5	-0.2	0.1	8.5
CCC(=O)NC(c1ccc(Cl)cc1)c1ccc2cccnc2c1O (stereo unspecified)	95.0*	-0.3	-1.4	31.9
CCOc1ccc(-n2c(=S)sc3c(=O)n(-c4ccccc4)c(SCC(=O)Nc4cccc(C(F)(F)F)c4)nc32)cc1	0.5	-0.9	0.0	-11.6
SMILES	TEAD-YAP block	GPR151 ag	FBW7 act	MITF inh
Clc1ccccc1CN1CCN(c2ncccn2)CC1	-4.1	-0.2	0.1	20.8
COc1ccc(-c2nc(C(N)=O)c3[nH]c(=O)n(-c4ccc(Cl)cc4)c3n2)cc1O	51.5*	0.3	-0.2	5.9
COc1cc(C(=O)N/N=C/c2cccc(OC(=O)N3CCOCC3)c2)cc(OC)c1OC	58.3*	2.3	-0.2	18.8
Cc1ccc(-c2noc(CCC(=O)NC3CCCC3)n2)cc1	-1.1	-1.6	0.6	31.2
COCCNC(=O)c1ccc2c(c1)N=C(C)c1cc(Cl)ccc1S2	57.4*	2.4	0.0	5.5
OCCC1CCCCN1c1ccnc2c(-c3ccccc3F)cnn12 (stereo unspecified)	62.6*	-0.3	-0.4	-7.5
O=C(O)c1ccc(Nc2ccc([N+](=O)[O-])cc2[N+](=O)[O-])cc1	4.2	-0.1	-0.1	-47.1
O=Cc1c(NC(=O)Cc2ccccc2)sc2c1CCCC2	-12.3	-0.7	2.0*	-17.6
O=[N+]([O-])c1ccccc1CN1CCSCC1	-0.2	0.3	-0.1	38.4
CCC(=O)Nc1ccc(C2=Nn3c(COc4ccc(OC)cc4)nnc3SC2)cc1	48.4*	-1.9	-0.2	-5.5
Cc1cc(C(=O)N/N=C/c2ccccc2OC(F)F)c2ccccc2n1	34.5*	0.2	0.6	7.9
COc1ccc(-n2c(SCC(=O)Nc3nccs3)nc3c(sc(=S)n3-c3ccccc3)c2=O)c(OC)c1	-17.6	-0.4	0.0	-7.5
Cc1noc(C)c1-c1nc(Nc2ccc(Oc3ccccc3)cc2)c2[nH]cnc2n1	-0.1	-0.7	-0.1	-4.0
CCCc1nc(SCC(=O)NNC(=O)CC)c2c(C)c(C)sc2n1	3.2	0.3	0.0	6.3
